Sampled rows, rich in hits. Any-hit rate of the full collection: about 3.6%.
BoNT A protease – BoNT/A light chain protease inhibitors, primary screen, biochemical, flow cytometry, MLPCN library; multiplex microsphere protease substrate cleavage; AID 588499, 2011; hit rate 0.17% among 360,000; Botulinum neurotoxin type A light chain protease (Clostridium botulinum A str. ATCC 3502); inhibition, % at 10 µM
BoNT-F LC inh – BoNT/F light chain protease inhibitors, primary screen, biochemical, flow cytometry, MLPCN library; Multiplex microsphere protease cleavage assay; AID 588497, 2011; inhibition, % at 10 µM; hit rate 0.22% among 360,000; in the data active = inhibition above about 35%, passing the limit was not always enough; inconclusive = no clear call, values can overlap the other calls
Anthrax LF inh2 – Bacillus anthracis LF protease inhibitors, primary screen, biochemical, multiplex microsphere, MLPCN library. multiplex microsphere protease cleavage assay. inhibition, % at 10 µM. hit rate 0.12% among 360,000. AID 588501, 2011
Autofluor counter – flagged as autofluorescent in microsphere protease counterscreen; compound autofluorescence counterscreen, microsphere flow cytometry; hits give high values; hit rate 3.1% among 360,000; AID 624483; fluorescence intensity (no concentration beside the values); in the data active = fluorescence intensity above about 16000; inconclusive = no clear call, values can overlap the other calls
MazEF act – activators of E. coli MazEF toxin-antitoxin RNase, primary screen, biochemical, fluorescence, uHTS. FAM/BHQ RNA-DNA oligo cleavage fluorescence, 5 h. hit rate 0.32% among 350,000. AID 504720, 2011. activation, % at 20 µM; in the data active = activation above about 50%
Target sequence (P0AE70 whole entry, looked up): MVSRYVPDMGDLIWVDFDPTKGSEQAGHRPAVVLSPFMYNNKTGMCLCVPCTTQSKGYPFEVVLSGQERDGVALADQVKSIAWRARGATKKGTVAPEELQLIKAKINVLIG
A number is an active result; 0 = inactive; ? = inconclusive; - = no result shown. Cut-off read from the data, not from the text of the source, unless noted: active = inhibition above about 30%; inconclusive = no clear call, values can overlap the other calls; inactive = below that.

SMILES | BoNT A protease | BoNT-F LC inh | Anthrax LF inh2 | Autofluor counter | MazEF act
Cc1cccc(NC(=O)c2nc[nH]c2C(=O)N2CCN(C(=O)OC(C)(C)C)CC2)c1 | 0 | 0 | 0 | 0 | 0
O=C(NCCCCNC(=O)c1ccc(Cl)s1)c1ccc(Cl)s1 | 0 | 0 | 0 | 0 | 0
CC(=O)Nc1cc(C(F)(F)F)ccc1OCCOc1ccccc1 | ? | 0 | 0 | 21706 | 0
Fc1ccc(-c2cc(C(F)(F)F)nc(-n3cncn3)n2)cc1 | 0 | 0 | 0 | 21601 | 0
CCOc1ccc(CCNC(=O)COC(=O)c2nc(Cl)ccc2Cl)cc1OCC | 0 | 0 | 0 | 0 | 0
O=C(Nc1ccc(S(=O)(=O)N2CCOCC2)cc1)C1CCN(S(=O)(=O)c2ccccc2)CC1 | 0 | 0 | 0 | ? | 0
N/C(=N/OCC(=O)Nc1cccc2ccccc12)c1nonc1N | 0 | 0 | 0 | 17291 | 0
CC(C)N(C(=O)[C@H]1CC(CC(=O)NCCN2CCOCC2)C(=O)N2CCc3c([nH]c4ccccc34)[C@]12C)C(C)C (stereo not given in full) | 0 | 0 | 0 | 0 | 0
CCOC(=O)c1c(C)c(C(=O)NCc2cccs2)c(C)n1C | 0 | 0 | 0 | 17882 | 0
CCN(CC)CC(O)CN1C(=O)NC(C)(C)C1=O (stereo not given) | 0 | 0 | 0 | 0 | 0
O=C(CCSc1nnc2scc(-c3ccccc3)n12)NCc1ccc2c(c1)OCO2 | 0 | 0 | 0 | 16498 | 0
N#Cc1ccc(NN=Nc2ccccc2C#N)cc1 | 0 | 0 | 0 | 0 | 0
CCC(=O)NC(C)C(c1cccs1)N1CCN(c2ccccc2)CC1 (stereo not given) | 0 | 0 | 0 | 0 | 0
CCCCC1(C)OC(=O)C(=Cc2ccc(N(C)C)cc2)C(=O)O1 (stereo not given) | 0 | 0 | 0 | 0 | 0
CCCCCOc1ccc(C(=O)OCC(=O)Nc2cc(C)on2)cc1 | 0 | 0 | 0 | ? | 0
COC(=O)C1=C(C)Nc2nnnn2C1c1cccs1 (stereo not given) | 0 | 0 | 0 | 19852 | 0
CCc1nnc(NC(=O)C2CC(=O)N(c3ccc(C)cc3)C2)s1 (stereo not given) | 0 | 0 | 0 | 0 | 0
COc1ccc(NS(=O)(=O)c2cccc(C(=O)NCC(c3ccc(OC)cc3)N3CCCCC3)c2)cc1 (stereo not given) | 0 | 0 | 0 | 0 | 0
COc1cccc(NC(=O)NCCCSC2CCCCC2)c1 | 0 | 0 | 0 | 21430 | 0
COC(=O)c1sc(N)c(C(=O)OC)c1COC(=O)C1CC(=O)N(Cc2ccco2)C1 (stereo not given) | 0 | 0 | 0 | 21636 | 0
O=C(CSc1nnc(-c2cccs2)o1)NCC1CN(Cc2ccccc2)CCO1 (stereo not given) | 0 | 0 | 0 | 20699 | 0
Cc1oc2ccc(OC(=O)N3CCOCC3)cc2c1C(=O)OC(C)C | 0 | 0 | 0 | 23451 | 0
CC(C)CN1C(=O)c2ccc(NC(=O)c3cccs3)cc2C1=O | ? | 0 | 0 | 24092 | 0
CC(C)(C)OC(=O)C[C@@H]1C/C=C\C[C@H](CC(=O)N[C@@H](CO)Cc2ccccc2)C(=O)N[C@H](C(C)(C)C)COC1=O | 0 | 0 | 0 | 0 | 0
C#Cc1ccc([C@@H]2C=C(C(=O)OCC=C)O[C@H](OCc3ccc(CO)cc3)C2)cc1 | 0 | 0 | 0 | 0 | 0
SMILES | BoNT A protease | BoNT-F LC inh | Anthrax LF inh2 | Autofluor counter | MazEF act
COc1cc(N)c(Cl)cc1C(=O)OCC(=O)Nc1ccc(N2CCOCC2)cc1 | 0 | 0 | 0 | 0 | 0
CC1Oc2ccccc2N(CC(=O)Nc2ccc3c(c2)OCCO3)C1=O (stereo not given) | 0 | 0 | 0 | 0 | 0
COc1cc(C=O)ccc1Oc1nnnn1-c1ccc(C(N)=O)cc1 | 0 | 0 | 0 | 0 | 0
CCn1c(=O)n(CC)c2cc(S(=O)(=O)N3CCCCC3)c(C)cc21 | 0 | 0 | 0 | 0 | 0
O=C1c2ccccc2C(=O)N1CCCn1c2ccc(Cl)cc2c2nc3ccccc3nc21 | 0 | 0 | 0 | 0 | 0
CCOC(=O)N1CCC(NC(=O)C2CCN(S(=O)(=O)c3cccs3)CC2)CC1 | 0 | 0 | 0 | 20126 | 0
Cn1cnnc1SCC(=O)c1c[nH]c2ccccc12 | 0 | 0 | 0 | 25248 | 0
COc1ccc(NC(=O)CN(c2ccc(C)cc2)S(=O)(=O)c2c(C)nn(C)c2C)cc1 | 0 | 0 | 0 | 0 | 0
Cc1c(C(=O)NCc2ccc3c(c2)OCO3)sc(=O)n1Cc1ccc(-c2ccccc2)cc1 | 0 | 0 | 0 | 0 | -
Clc1ccc(CSc2nnc(-c3c[nH]c4ccccc34)o2)cc1 | 0 | 0 | 0 | 0 | 0
O=C(/C=C\Nc1ccc2c(c1)OCO2)c1ccc(Cl)s1 | 0 | 0 | 0 | 0 | 86
